SMILES strings stand for the structures. The panel holds about 83,000 compounds, 20% with a hit somewhere; the sample as a whole holds those more often.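 Interpretation: 100, growth as untreated; towards 0, rising growth inhibition; 0, no net growth; 0 to -100, cell death. Compounds scoring below 10 were considered active.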 Unmarked numbers belong to inactive results. The source made the active and inactive calls.

Assay in all cases: NCI-60 one-dose screen, 48 h (100 = growth as untreated, 0 = no growth, -100 = all killed)
What all share (settings): 10 µM unless noted

Experiment [1] has as its system NCI-H23 lung.
Experiment [2] has as its system NCI-H226 lung.
Experiment [3] relates to NCI-H322M lung.
In experiment [4] the test system is HOP-62 NSCLC.
Experiment [5] deals with NCI-H460 lung.
Experiment [6] has as its system HOP-92 NSCLC.
For experiment [7], the system named is NCI-H522 lung.
Experiment [8] deals with A549/ATCC NSCLC.
The subject of experiment [9] is 786-0 renal.
Experiment [10] concerns COLO 205 colon.
The test system of experiment [11] is DU-145 prostate.
The test system of experiment [12] is K-562 leukemia.
For experiment [13], the system named is MALME-3M melanoma.
Experiment [14] concerns MDA-MB-231 breast.
Experiment [15] concerns RXF 393 renal.
For experiment [16], the system named is SF-268 CNS.
The test system of experiment [17] is SF-295 CNS.
Experiment [18] relates to SF-539 CNS.
Experiment [19] deals with UACC-257 melanoma.
The test system of experiment [20] is M14 melanoma.

Consider `COc1ccc(Cl)cc1NC(=O)c1cc2c(n1C)-c1nc(NC(=O)C(C)(C)C)sc1CC2`, for which the growth is 87.8% in [1]; 89.6% in experiment [2]; 91.3% in experiment [3]; 76.4% in experiment [4]; 98.1% in experiment [5]; 67.9% in [6]. The growth in experiment [7] is 69%; in experiment [8], 77.2%; in experiment [9], 94.7%; in experiment [10], 97.7%; in experiment [11], 98.6%; in experiment [12] it was 92.2%. In addition, the growth is 106% in experiment [13]; 91.9% in experiment [14]; 97.5% in experiment [15]; 95.5% in experiment [16]; 87.8% in experiment [17]; 98.9% in experiment [18]. For the same compound, the growth in [19] is 90.9%; in [20] it was 88.2%.
As to `COc1ccccc1P(c1ccccc1OC)c1ccccc1OC`, the growth was 250% in experiment [1]; 105% in experiment [2]; 87.5% in experiment [3]; 113% in experiment [4]; 94.8% in experiment [5]; 70% in experiment [6]. Moreover, the growth was 92.4% in [7]; 82.2% in [8]; 106% in [9]; 87.1% in [10]; 109% in experiment [11]; 107% in experiment [12]. Moreover, the growth is 104% in experiment [13]; 101% in [14]; 102% in [15]; 109% in experiment [16]; 97.3% in experiment [17]; 101% in [18]. Moreover, the growth in [19] was 78.1%; in experiment [20], 101%.
Consider `Cc1cccc(NCS(=O)(=O)O)c1`, for which the growth is 99.5% in experiment [1]; 97.1% in [2]; 106% in experiment [3]; 92.4% in experiment [4]; 105% in experiment [5]; 99.4% in experiment [6]. The growth in [7] was 90.9%; in [8] it was 75%; in [9], 103%; in experiment [10] it was 103%; in experiment [11], 112%; in [12], 107%. The growth was 102% in [13]; 111% in [14]; 109% in experiment [15]; 109% in experiment [16]; 106% in experiment [17]; 95.7% in [18]. For the same compound, the growth in [19] is 83.2%; in experiment [20], 106%.
As for `COc1cc(C(=O)N2CCN(C(=O)c3cc(OC)c(OCc4ccccc4)cc3N)CC2)c(N)cc1OCc1ccccc1`, the growth in experiment [1] was 86.8%; in experiment [2] it was 122%; in [3] it was 99.3%; in experiment [4] it was 108%; in [5] it was 115%; in experiment [6] it was 86.1%. The growth in experiment [7] was 103%; in experiment [8] it was 107%; in experiment [9] it was 104%; in [10], 115%; in experiment [11], 111%; in [12] it was 7.24% (active). The growth in experiment [13] was 91.1%; in [14], 94.7%; in experiment [15] it was 98.6%; in experiment [16], 108%; in experiment [17] it was 102%; in experiment [18] it was 104%. Also, the growth was 98.5% in [19] and 111% in experiment [20].
Regarding `O=C(O)c1ccccc1C(=O)c1ccc(I)cc1`, the growth in experiment [1] was 102%; in [2], 101%; in [3], 104%; in [4], 88.7%; in experiment [5], 105%; in experiment [6], 78.3%. Moreover, the growth was 75.5% in experiment [7]; 98.4% in [8]; 99% in experiment [9]; 103% in experiment [10]; 109% in [11]; 104% in [12]. For the same compound, the growth in [13] was 98.3%; in experiment [14] it was 110%; in [15], 108%; in experiment [16], 106%; in experiment [17], 102%; in experiment [18], 98.9%. Besides, the growth in [19] was 117%; in [20], 98.2%.
On to `CCOC(=O)c1[nH]c(-c2ccc(Cl)cc2)cc1-c1cccnc1`, for which the growth in [1] was 35.1%; in experiment [2], 68.4%; in [3], 59.4%; in experiment [4], 10.5%; in [5], 7.36% (active); in experiment [6], 17%. The growth in [7] was -1.79% (active); in experiment [8], 30.7%; in [9] it was 24.5%; in [10], -15.5% (active); in experiment [11] it was 19%; in [12] it was 6.33% (active). Also, the growth was 72.7% in experiment [13]; 40.3% in experiment [14]; -2.78% (active) in [15]; 46.6% in experiment [16]; 10.9% in [17]; -24.8% (active) in [18]. Moreover, the growth in experiment [19] was 86.3%; in experiment [20], 14.3%.
`Cc1ccc(=O)n(-c2ccc(Br)cc2F)c1`: the growth in experiment [1] is 98.4%; in experiment [2], 85.4%; in [3], 102%; in [4], 94%; in experiment [5], 110%; in [6], 77.3%. The growth was 104% in experiment [7]; 98.7% in experiment [8]; 99.5% in experiment [9]; 110% in experiment [10]; 109% in experiment [11]; 99.4% in experiment [12]. Also, the growth was 101% in experiment [13]; 103% in experiment [14]; 103% in experiment [15]; 104% in experiment [16]; 100% in [17]; 98.9% in experiment [18]. In addition, the growth in [19] is 102%; in experiment [20], 97.4%.
With `CCOc1ccc(-n2c(-c3cc(OC)c(OC)c(OC)c3)nnc2-c2ccc(OC)cc2N)cc1`, the growth in [1] was 76.4%; in experiment [2] it was 80.1%; in experiment [3], 81.3%; in [4], 78.3%; in [5] it was 42.3%; in experiment [6] it was 73.1%. The growth in experiment [7] was 52.6%; in experiment [8] it was 54.9%; in [9], 89.5%; in experiment [10], 51%; in [11] it was 57.6%; in [12], 70.3%. Also, the growth in [13] is 79.7%; in experiment [14] it was 82.7%; in [15] it was 51.9%; in experiment [16], 86.9%; in [17], 84.8%; in experiment [18], 77.6%. Besides, the growth in [19] is 57.2%; in experiment [20] it was 68.1%.
